MLL CXXC-DNA inh – inhibitors of human MLL CXXC domain-DNA interaction; Q03164; MLL-CXXC / FITC-HOXA9 DNA fluorescence polarization; Potency, µM (series often up to 115 µM), inactives show at the top dose activity change, negative = inhibition, most hits filed as inhibitors; 0.037% of 290,000 active; AID 2662; active means well fitted inhibition curve with a large enough effect in the polarisation, with a control signal flat, not every such curve was filed as active; inconclusive means small, poorly fitted or top-dose-only effect, or effect the other way, or a change in a side signal; inactive means no such curve, though single readings can be large or run the other way; the % refers to the polarisation; further: potency means the concentration at half of the fitted maximal effect
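Steps: dispense CXXC domain solution (7 uM) → pin compounds or unlabeled HOX-A9 DNA control → 5 min ambient → add FLSN-HOX-A9 solution (50 nM) → spin → 30 min ambient → fluorescence polarization. Tris pH 7.5/NaCl/DTT/BSA buffer.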
Menin-MLL TR inh – menin-MLL binding inhibition, Texas Red mutant peptide | O00255 | Menin + Texas Red MLL mutant peptide, fluorescence polarization | Potency, µM (series often up to 61.6 µM), without a hit: at the top dose FP activity change, negative = inhibition, usual class: inhibitors | 0.23% of 270,000 active; active means well fitted inhibition curve with a large enough effect in the polarisation, with a control signal flat, not every such curve was filed as active; inconclusive means small, poorly fitted or top-dose-only effect, or effect the other way, or a change in a side signal; inactive means no such curve, though single readings can be large or run the other way; the % refers to the polarisation; further: potency means the concentration at half of the fitted maximal effect; % of control where 0% means no effect
Menin MLL FP FL – menin-MLL binding inhibition, fluorescein peptide; Fluorescence polarization, fluorescein-MLL peptide displacement from menin; FP activity change, % at 61.4 µM; 290,000 tested, under 10 active; active means well fitted curve in the direction sought with a large enough effect in the polarisation, not every such curve was filed as active; inconclusive means small, poorly fitted or top-dose-only effect, or effect the other way, or a change in a side signal; inactive means no such curve, though single readings can be large or run the other way; the % refers to the polarisation; further: % of control where 0% means no effect
GAA inhib – alpha-glucosidase (human) inhibition | P10253 | purified human GAA, 4-MU-alpha-glucoside fluorescence | Potency, µM (series often up to 76.9 µM), for the others: at the highest dose activity change, negative = inhibition, actives largely listed as inhibitors | 0.005% of 200,000 active | AID 1466;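 further: potency means the concentration at half of the fitted maximal effect; plate controls were uninhibited enzyme wells for no effect and no-enzyme background for full effect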
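Fluorogenic assay: 4 nM human alpha-glucosidase with 400 uM 4-methylumbelliferyl-alpha-D-pyranoside in 50 mM citrate/phosphate, 0.005% Tween-20, pH 5.0, 20 min at room temperature. Compounds tested up to 77 uM; AC50 from Hill fits.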
aGlu spleen mod – lysosomal alpha-glucosidase (human) modulation | 0.006% of 240,000 active | Potency, µM (top dose mostly 79.9 µM), without a hit: at the top dose activity change, negative = inhibition, most hits filed as inhibitors | P10253 | human spleen homogenate, 4-MU-alpha-glucoside fluorescence | AID 2112;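 further: potency means the concentration at half of the fitted maximal effect; 0% = enzyme with vehicle and -100% = no enzyme basal signal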
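Human spleen homogenate (1 ug) incubated with compounds and 1 mM 4-methylumbelliferyl-alpha-D-glucopyranoside in pH 5.0 citrate/phosphate buffer, 37 C, 40 min. Stopped at pH 10; 4-MU fluorescence (Ex 365/Em 440 nm); AC50 by Hill fit.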
GAA glycogen – inhibitors or activators of human alpha-glucosidase glycogen cleavage; recombinant GAA, glycogen substrate, Amplex Red glucose oxidase fluorescence; Potency, µM (top dose mostly 76.4 µM), without a hit: at the top dose activity change, negative = inhibition, most hits filed as inhibitors; 0.38% of 300,000 active;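 further: potency means the concentration at half of the fitted maximal effect; 0% = full enzyme reaction and -100% = no-enzyme basal signal; the screen sought inhibitors and activators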
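Natural-substrate format: glycogen cleavage by 4 nM human enzyme, glucose read by Amplex Red coupling (Ex 573, Em 610 nm). Normalized to enzyme and no-enzyme controls.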
* marks the source's active call; other numbers are inactive results; u = inconclusive; x = no result given; [ ] = dose if it differs, or a comment. Shown are actives, neighbours in structure and some others; about 0.45% of the full set was active somewhere. Unless noted, the call rests on the fitted dose curve; in most records, active means well fitted curve in the direction sought with a large enough effect; inconclusive means small, poorly fitted or top-dose-only effect, or another doubt; inactive means no such curve, though single readings can be large; an effect the other way counts as inactive or inconclusive.

SMILES	MLL CXXC-DNA inh	Menin-MLL TR inh	Menin MLL FP FL	GAA inhib	aGlu spleen mod	GAA glycogen
CCOC(=O)C(=O)c1c(-c2ccc(C)cc2)nc2ccccn12	3%	-7%	3	-5%	-5%	-10%
Cc1ccccc1NC(=O)CN1CCOCC1	-1%	16%	2	x	x	x
Cn1c(=O)c2c(-c3ccc(Cl)cc3)ccnc2n(C)c1=O	x	x	x	x	x	-8%[76.3 µM]
C=CCCC/C=C(/C)C(OCc1ccc(OC)cc1)C(CC/C=C(\C)C(N)=O)OC (stereo not given)	x	-17%[11.7 µM]	-2[11.7 µM]	x	-9%[17.4 µM]	x
CC(=O)c1cccc(NC(=O)c2ccc3c(c2)CCN3S(=O)(=O)c2ccccc2)c1	u	u	-1	x	x	4%[76.3 µM]
COc1ccc(OC)c(N=C2C(=O)Nc3ccccc32)c1	-4%	-18%	-1	u	-2%	31µM*
COc1ccc(OCc2cc(C(=O)NCC(C)Oc3cccnc3)no2)c(Cl)c1 (stereo not given)	0%	x	x	x	x	-8%[76.3 µM]
C/C(=N\N1CCN(C2c3ccccc3-c3ccccc32)CC1)c1cccnc1	-7%	4%	0	12%	-22%	32µM*
CN(C)c1ccc(CNC(=O)[C@@]2(C)C=C[C@@H](Cc3ccccc3)N2C)cc1	x	0%	6	x	-8%	x
c1ccc(N2CCN(c3ncccn3)CC2)cc1	-1%	5%	9	14%	-5%	8%
CC(=O)Nc1cc(C(C)(C)C)c(O)c(C(C)(C)C)c1	8%	3%	-1	-10%	1%	14µM*
CCOC(=O)CNS(=O)(=O)c1ccc(F)cc1Br	x	13%	-8	x	1%	x
COc1cc(/C=C2/C(=O)N(c3ccc(C(=O)O)cc3)N=C2C)cc(OC)c1O	31%	u	20	x	x	1%
COc1ccccc1N1C(=O)N(C(C)=O)C2C1Nc1ccccc1N2C (stereo not given)	20%	-20%	u	-8%	-2%	35µM*
Cc1ccc(C)c(S(=O)(=O)Nc2ccc(O)cc2)c1	1%	1%	-5	-1%	-4%	12µM*
O=S(=O)(c1ccc(OCC(O)CN2CCN(c3ccccc3O)CC2)cc1)N1CCOCC1 (stereo not given)	-2%	-6%	-2	-6%	0%	6.3µM*
COc1ccc(C(=O)[C@]2(C)C=C(c3ccc(OC)cc3)[C@H](C)C2)cc1	x	-11%	23	x	-4%	x
Oc1ccc(NC(=S)Nc2ccc(F)cc2)cc1	8%	1%	2	x	x	11µM*
CC(=O)c1ccc2c(c1)Nc1ccccc1S2	-3%	35%	-1	-2%	-5%	31µM*
O=C(NNc1nc2ccccc2nc1C(F)(F)F)c1ccccc1	-4%	9%	0	-4%	-18%	11µM*
Cc1c(Nc2c3c(c(C#N)c4nc5ccccc5n24)CCC3)c(=O)n(-c2ccccc2)n1C	-10%	-13%	3	6%	3%	7µM*
O=c1nc(/C=C/c2ccc(O)c(O)c2)oc2ccccc12	25%	x	18	x	-17%	7.1µM*
CCC[C@H](NC(C)=O)C(=O)N[C@H]1CC(=O)ONCCCC[C@@H](C(N)=O)NC(=O)[C@H](Cc2c[nH]c3ccccc23)NC(=O)[C@H](CCCN=C(N)N)NC(=O)[C@@H](Cc2ccc3ccccc3c2)NC(=O)[C@H](Cc2cnc[nH]2)NC1=O	x	0%	1	x	0%	x
COc1cccc(CN2CC34CCC(CC3S2(=O)=O)O4)c1 (stereo not given)	x	8%	-6	x	1%	x
O=C1OC(N2C(=O)CC[C@H]2C(=O)Nc2ccc3c(c2)OCO3)c2ccccc21 (stereo not given in full)	-5%	-2%	4	x	x	32µM*
SMILES	MLL CXXC-DNA inh	Menin-MLL TR inh	Menin MLL FP FL	GAA inhib	aGlu spleen mod	GAA glycogen
COc1ccc(/C=C2/C(=O)ON=C2C)cc1Br	-2%	-2%	0	x	x	-14%
Oc1ccc(N2CCN(C(c3cccnc3)c3nnnn3Cc3ccccc3)CC2)cc1 (stereo not given)	12%	-22%	3	1%	3%	16µM*
CC(C)CC(CSc1ccc(Br)cc1)N1CCN(CCc2ccccc2)CCC1=O (stereo not given)	x	-14%	-1	x	4%	x
CCOC(=O)Cc1csc(Nc2c(C)n(C)n(-c3ccccc3)c2=O)n1	0%	3%	-1	-1%	-1%	10µM*
CCCN1CCCc2ccccc21	-9%	25µM*	1	-4%	0%	10%
CCCCCCn1cc(C(=O)O)c(=O)c2ccccc21	7%	0%	-1	13%	3%	16%
COc1ccccc1N1CCN(C(=O)Cn2ncc3ccsc3c2=O)CC1	x	x	x	x	x	-15%[76.3 µM]
COc1cc(C2C(C#N)=C(N)Oc3c2ccc2ccccc32)ccc1OCC(=O)Nc1ccccc1C (stereo not given)	26%	25µM*	4	-2%	-13%	-13%
Cc1c(NC2=C(Cl)C(=O)N(c3ccccc3)C2=O)c(=O)n(-c2ccccc2)n1C	7%	u	2	0%	-3%	10µM*
CO/N=C\CC(=O)Nc1ccc(Cl)c(Cl)c1	-9%	25µM*	0	u	-10%	16%
COC(=O)c1cc(NCc2ccccc2F)ccc1N1CCOCC1	-2%	0%	5	-1%	6%	u
CNC(=O)c1ccc(Nc2nnc(-c3ccc(C)c(S(=O)(=O)NC(C)(C)C)c3)c3ccccc23)cc1	x	x	x	x	x	9%[76.3 µM]
O=C(NCC(c1cccnc1)N1CCc2ccccc21)C(=O)Nc1ccccc1F (stereo not given)	x	x	x	x	x	-3%[76.3 µM]
Oc1ccc(-c2nc3ccccn3c2NCc2ccc3c(c2)OCO3)cc1	1%	2%	0	9%	-23%	35µM*
Oc1ccc(-c2[nH]ncc2-c2cnn(-c3ccccc3)c2)c(O)c1	5%	u	0	6%	-6%	-9%
Cc1ccc(CCNC(=O)c2ccc(CSc3nc4ccncc4n3Cc3ccc(F)cc3)cc2)cc1	x	x	x	x	x	-10%[76.3 µM]
CC1=C(c2ccc(C)cc2)S(=O)(=O)NC1=NCCCN1CCN(c2ccccc2F)CC1	x	x	x	x	x	12%[76.3 µM]
Oc1ccc(-c2csc(Nc3ncccn3)n2)cc1O	-8%	u	-2	-3%	6%	7µM*
CCOc1ccc(NC(=O)Nc2cccs2)cc1	-7%	u	5	-4%	-2%	20µM*
CCOc1ccccc1-n1nnnc1SCC(=O)Nc1cc(C)on1	1%	23%	6	1%	-6%	2%
COc1ccc(NC2C[C@H]3CCCC(=O)N4CC[C@@H](C2)[C@@H]34)cc1 (stereo not given in full)	x	3%[94.6 µM]	0[94.6 µM]	x	4%[119 µM]	x
O=C(c1cnccn1)N1CCC2(CCCN(Cc3ccncc3)C2)CC1	x	-5%	-5	x	0%	x

Screening results deposited in PubChem BioAssay by National Center for Advancing Translational Sciences (NCATS).
